KB-V1 cytotox = KB-V1 MDR subline cytotoxicity; KB-V1 MDR cells viability, CellTiter-Glo, 72 h; Potency, µM (doses to about 46.1 µM), actives largely listed as cytotoxic; 400,000 tested, 3.4% active; AID 1347076; further: potency means the concentration at half of the fitted maximal effect; on the % scale 0 is the no-effect control and ±100 the full control effect; nearly all actives have a fitted effect of over 60% in size
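Compound-treated KB-V1 multidrug-resistant cells, 72 h, 37 degrees C; viability by CellTiter-Glo. Fitted qHTS curves give the values.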
hERG WT inh = inhibitors of human wildtype KCNH2 potassium channel | U2OS, BacMam KCNH2, thallium flux FluxOr; stronger effect = lower value | 340,000 tested, 0.37% active | activity change, % at 1.84 µM | Q12809;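 active means maximum activity change below -70%; inconclusive means maximum activity change between -70% and -50%; inactive means maximum activity change above -50%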; further: on the % scale 0 is the no-effect control and ±100 the full control effect
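U2OS cells transduced with wild-type KCNH2 virus are loaded with FluxOr dye for 45 min, and thallium flux is measured in kinetic reads before and after stimulation buffer. Rate constants are normalized to DMSO controls.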
MCF10A rereplic = induces DNA re-replication in MCF 10a normal breast cells; MCF 10A DNA re-replication, Hoechst nuclear intensity, 48 h; Potency, µM (series often up to 46.1 µM), for inactives: at the top dose activity, positive = re-replication, most hits filed as activators; 350,000 tested, 2.9% active; AID 624296; further: potency means the concentration at half of the fitted maximal effect; % of control where 0% means no effect; nearly all actives have a fitted effect of over 50% in size
SW480 rereplic = induces DNA re-replication in SW480 colon adenocarcinoma cells. SW480 DNA re-replication, Hoechst DNA content imaging, 48 h. Potency, µM (top dose mostly 46.1 µM), for the others: at the top dose re-replication activation, actives largely listed as activators. 340,000 tested, 1.8% active. AID 624297; further: potency means the concentration at half of the fitted maximal effect; % of control where 0% means no effect; nearly all actives have a fitted effect of over 55% in size
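First, 250 cells per well were seeded. Next, compound or vehicle (23 nL) was pinned in, plates sat 48 hr at 37 C. Finally Hoechst was added for 40 min before fluorescence scanning.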
KCNH2 3.1 inh = KCNH2 3.1 (human) potassium channel inhibition. U2OS KCNH2 3.1, thallium flux FluxOr; stronger effect = lower value. 340,000 tested, 0.95% active. activity change, % (tested at about 1.8 µM);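 active means maximum activity change below -70%; inconclusive means maximum activity change from -70% to -50%; inactive means maximum activity change above -50%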;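 further: thallium influx rate constant from kinetic fluorescence after stimulation buffer; on the % scale 0 is the no-effect control and ±100 the full control effect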
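Thallium flux read-out: FluxOr dye with Red40 quencher in HBSS/HEPES, 45 min at RT. Rate constants from kinetic reads were normalized to positive and negative DMSO controls. Cells: U2OS virally expressing the 3.1 isoform.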
KB-3-1 cytotox = kills parental KB-3-1 adenocarcinoma cells; KB-3-1 viability, CellTiter-Glo ATP luminescence, 72 h; Potency, µM (titrated, usually from 46.1 µM), usual class: cytotoxic; 400,000 tested, 1.4% active; AID 1347075; further: potency means the concentration at half of the fitted maximal effect; on the % scale 0 is the no-effect control and ±100 the full control effect; nearly all actives have a fitted effect of over 60% in size
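Parental KB-3-1 adenocarcinoma cells in phenol-red-free DMEM with 10% FBS were pin-treated with compounds at several concentrations, incubated 72 h at 37 °C, and viability read by CellTiter-Glo luminescence; concentration-effect curves were fitted after normalization.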
Starred values were filed as active, the others as inactive; i = inactive; ? = inconclusive; nt = no result given. The list is not random: actives were taken first. Their share in the collection is about 7.6%. Unless noted, the call rests on the fitted dose curve; in most records, active means well fitted curve in the direction sought with a large enough effect; inconclusive means small, poorly fitted or top-dose-only effect, or another doubt; inactive means no such curve, though single readings can be large; an effect the other way counts as inactive or inconclusive.

SMILES	KB-V1 cytotox	hERG WT inh	MCF10A rereplic	SW480 rereplic	KCNH2 3.1 inh	KB-3-1 cytotox
COc1cc(OC)c2c(-c3cccc(-c4ccc(C(F)(F)F)cc4)c3)cc(=O)oc2c1	i	2.2	?	-32.0%	-9.8	i
CCc1ccc(NC(=O)N2CCN(c3ccc(F)cc3)CC2)cc1	i	46.9	-1.8%	-2.8%	-3.8	i
COC(=O)C(C)SC1=N/C(=C/c2ccc(-n3cncn3)cc2)C(=O)N1 (stereo not drawn)	i	-11.7	16.4µM*	?	15.5	i
CN1CCN(C(=O)c2ccc(N(Cc3ccc(Cl)cc3)S(C)(=O)=O)cc2)CC1	i	-2.8	5.8µM*	?	-5.7	i
COc1ccc(CCN=Cc2c(C)[nH]n(-c3ccc([N+](=O)[O-])cc3)c2=O)cc1OC	i	-0.3	-6.6%	-4.5%	nt	i
Cc1ccc(-c2nnc(Nc3ccc(Br)cc3)c3ccccc23)cc1S(=O)(=O)N1CCCCC1	i	nt	nt	nt	nt	i
Cc1ccc(-c2csc(NC(=O)c3cccc(S(=O)(=O)N4CCN(C)CC4)c3)n2)cc1	i	-1.7	7.0%	-6.4%	-79.4*	i
COc1ccc(-n2nc(C#N)c(Cl)cc2=O)cc1	i	i	0.731µM*	?	-2.3	?
Cc1ccc(N2CCOCC2)c2c1C(=O)c1ccccc1C2=O	14.6µM*	1.8	?	9.0%	8.0	i
C/C(=N\NC(=O)C1(C)CC1(Br)Br)c1ccc(NC(=O)c2ccc(C)o2)cc1 (stereo not drawn)	20.6µM*	3.5	?	1.8%	-2.9	?
CCOc1ccc(NC(=O)CN(C)C(=O)CC2CCCC2)cc1OCC	i	7.4	-1.4%	?	-0.2	?
COc1ccc(CC(=O)NCc2nnc(SCC(=O)Nc3ccc(OC)cc3)n2C)cc1	i	nt	-3.1%	-114.3%	-27.1	i
O=C(CC1CCCCC1)N1CCCC(c2nc(-c3ccc(S(=O)(=O)N4CCCC4)cc3)no2)C1 (stereo not drawn)	8.2µM*	-1.0	?	-8.2%	5.3	i
CCc1cc(C(=O)c2ccc(Br)cc2)c(NC(=O)CN(CC)CC)s1	i	32.3	-5.5%	-19.5%	-18.2	i
CCn1c(SCC(=O)Nc2cc(S(=O)(=O)N3CCOCC3)ccc2OC)nnc1-c1ccncc1	i	-18.5	-2.4%	1.2%	2.7	i
O=C(Nc1ccc(Cl)c([N+](=O)[O-])c1)c1ccc2c(c1)OCCO2	13µM*	4.2	10.1%	11.8%	-4.0	i
O=C(O)C1C=Cc2ccccc2N1C(=O)c1ccccc1 (stereo not drawn) (tested in a mixture with another compound)	i	-0.9	-0.8%	-5.3%	-9.5	i
COc1ccc(OCc2nnc(SCC(=O)Nc3ccccc3F)o2)cc1	?	6.3	-22.4%	-21.2%	-6.5	?
COc1ccc(-c2noc3c2-c2nc(-c4ccccc4C)sc2CC3)cc1	?	-3.5	?	20.6µM*	0.2	18.4µM*
CN=c1sc(C(=O)Nc2ccccc2)c(C)n1C	i	5.5	-2.8%	-1.8%	9.9	i
COc1ccc(NC(=O)c2cc(-c3ccccn3)nc3c(C)cc(C)cc23)c(C)c1	nt	-2.0	10.3µM*	?	-6.0	nt
O=C(NC1CC1)c1c(O)c2ccccc2[nH]c1=O	i	-3.0	?	-11.7%	1.8	?
O=C(NC1CCCCC1)c1ccc(S(=O)(=O)N2CCCC2)cc1	16.4µM*	-0.9	13.6%	0.5%	-7.2	i
CCN(CC)c1ccc(C2C(C(=O)OC(C)C)C(=O)CC(C)(O)C2C(=O)OC(C)C)cc1 (stereo not drawn)	18.4µM*	4.4	13.7%	0.9%	1.7	i
Cc1cc(Oc2ccccc2F)nc(NCc2ccccc2)n1	?	-2.0	28.6%	?	-1.3	?
COc1cccc(CN2CCN(Cc3cc(OC)c(OC)c(OC)c3)CC2)c1OC	?	11.0	6.5%	-0.1%	6.1	i
Cc1ccc(S(=O)(=O)N(C)Cc2cc3cc(C)ccc3[nH]c2=O)cc1	i	-3.3	5.9%	20.7%	-117.1*	i
CCN(CC(=O)Nc1c(F)cccc1F)C(=O)c1ccc(S(=O)(=O)N2CCC(C)CC2)cc1	20.6µM*	6.0	-1.2%	0.4%	-0.2	i

Source: PubChem (National Center for Advancing Translational Sciences (NCATS))
